Assay outcomes from PubChem.
HTR5A ag = HTR5A agonism, opioid heterodimer counter-screen | AID 504692 | P47898 | hit rate 0.61% among 340,000 | activation, % at 9.3 µM | HTR5A agonist assay, luminescence, cell-based; in the data active = activation mostly above about 9.5%, no sharp cut-off; inactive = mostly below about 7.6%;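 note: 0% = cells with vehicle only and 100% = reference agonist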
Target sequence (P47898 whole entry, looked up): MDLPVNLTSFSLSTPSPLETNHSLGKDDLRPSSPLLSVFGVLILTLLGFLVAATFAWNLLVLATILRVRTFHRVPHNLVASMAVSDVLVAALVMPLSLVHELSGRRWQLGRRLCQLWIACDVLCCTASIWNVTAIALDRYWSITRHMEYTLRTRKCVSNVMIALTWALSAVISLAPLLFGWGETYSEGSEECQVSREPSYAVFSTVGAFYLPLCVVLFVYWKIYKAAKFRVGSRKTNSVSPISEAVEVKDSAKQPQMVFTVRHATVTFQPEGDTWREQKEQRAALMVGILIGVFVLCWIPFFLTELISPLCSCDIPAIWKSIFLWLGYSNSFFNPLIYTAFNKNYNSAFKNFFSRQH
MOR-DOR inv ag = inverse agonists of human mu-delta opioid receptor heterodimerization; P35372+P41143; cell-based MOR-DOR heterodimer luminescence, inverse agonism; inhibition, % at 9.3 µM; hit rate 0.21% among 340,000; in the data active = inhibition above about 22%, passing the limit was not always enough;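 note: 0% = cells with DMSO and 100% = wells without cells with DMSO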
OPRM1-OPRD1 ag = OPRM1-OPRD1 heterodimerization agonism | cells, luminescence | activation, % at 9.3 µM | hit rate 0.3% among 340,000 | P35372+P41143 | AID 504326; in the data active = activation above about 18%;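 note: 0% = vehicle-treated cells and 100% = reference agonist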
HTR5A inv ctr = inverse agonist of human HTR5A in OPRM1-OPRD1 counter-screen; P47898; HTR5A cell line, luminescence, inverse agonism; inhibition, % at 9.3 µM; hit rate 0.083% among 340,000; AID 504634; in the data active = inhibition mostly above about 23%, no sharp cut-off; inactive = mostly below about 18%;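 note: 0% = cells with DMSO and 100% = no-cell wells with DMSO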
* = called active by the depositor. Hits are enriched below; roughly 1.1% of the tested compounds scored in any of these assays.

SMILES	HTR5A ag	MOR-DOR inv ag	OPRM1-OPRD1 ag	HTR5A inv ctr
COc1cc(C(=O)O)cc(Br)c1OC1CCCC1	11*	3	-1	-3
COc1ccc(/C=N\NC(=O)c2ccc(Cn3cc(Br)c([N+](=O)[O-])n3)o2)c(OC)c1C	11*	3	-1	-25
COc1cccc(NC(=O)Nc2nnc(N3C(C)CCCC3C)s2)c1 (stereo not given)	8	-31	6	5
CCCC(=O)Nc1ccc2c(c1)nc(CN1CCN(C(=O)OCC)CC1)n2CC	9.8*	11	-2	-34
Clc1ccc(C2Nc3cccc4cccc(c34)N2)cc1	15*	0	0	3
CCOc1cc(C2Nc3ccccc3NC3=C2C(=O)CC(C)(C)C3)ccc1O (stereo not given)	1	4	-1	-4
Cc1csc(SCC(=O)N(C)c2c(N)n(Cc3ccccc3)c(=O)[nH]c2=O)n1	12*	10	-2	-32
COc1ccc(CNC(=O)c2cc(=O)c3cc(C)c(C)cc3o2)cc1	10*	9	-2	-36
Cc1ccc(C(=O)N/N=C/c2cc(Br)ccc2O)cn1	10*	-5	1	-38
NS(=O)(=O)c1ccc(NC2=CC(=O)C(=O)c3ccccc32)cc1	9.6*	-39	8	-36
CCOc1cc(C)c(S(=O)(=O)Nc2ccc(Cl)cn2)cc1C	14*	-4	1	-3
Cc1ccc2ccccc2c1NC(=O)c1ccco1	5	18	-4	-18
Cc1ccc(C(=O)O)cc1NC(=S)NC(=O)c1ccc(-c2ccc(Cl)cc2)o1	12*	10	-2	-5
Cc1sc(-c2ccncc2)nc1OC(=O)c1ccc(F)cc1F	9.8*	-7	1	-26
C/C(=N\Nc1nc2ccccc2[nH]1)c1ccccn1	-8	61*	-11	20
COc1cc(C2CC(=O)c3cnc(NC(=O)c4ccco4)nc3C2)cc(OC)c1OC (stereo not given)	0	17	-3	0
O=C(NCc1ccc(Cl)cc1)C(=O)N/N=C/c1ccc(Br)cc1	-4	3	-1	12
c1ccc2c(c1)CCN(c1ncnc3c1[nH]c1ccccc13)C2	9	-324	52*	-16
CCCn1cc(S(=O)(=O)c2ccccc2)c(=O)c2cc(F)c(N3CCN(C)CC3)cc21	0	11	-2	-21
O=C(COC(=O)c1ccc(Br)cc1)NCc1ccccc1	0	5	-1	-4
COc1ccc(NC(=O)CCC(=O)Nc2nnc(C(C)C)s2)cc1Cl	12*	2	0	-32
Cc1cccc(NC(=S)NC(=O)/C=C/c2ccco2)n1	-8	1	0	18
CCCCN(C(=O)CSc1cc(C)c2ccccc2n1)c1c(N)n(Cc2ccccc2)c(=O)[nH]c1=O	5	14	-3	-14
COc1cccc(-n2c(Cn3nc(C(F)(F)F)cc3C)n[nH]c2=S)c1	1	-4	1	35
CN(C)C(CNC(=O)c1ccc(S(=O)(=O)Nc2ccccc2F)cc1)c1ccccc1 (stereo not given)	-1	14	-3	16
SMILES	HTR5A ag	MOR-DOR inv ag	OPRM1-OPRD1 ag	HTR5A inv ctr
CC(C)(C)c1nnc(NS(=O)(=O)c2ccc(F)cc2)s1	-2	-1	0	-6
CC1CCC(NC(=O)CCS(=O)(=O)c2ccc3c(c2)CCN3C(=O)C2CC2)CC1 (stereo not given)	10*	13	-3	-17
Cn1c(SCC(=O)Nc2cccc(S(=O)(=O)NC3=NCCCCC3)c2)nnc1-c1ccccc1	0	16	-3	1
CCOC(=O)c1ccc2c(c1)N(Cc1ccccc1C)C(=O)c1ccccc1S2=O (stereo not given)	9.5*	7	-1	-32
Cc1ccc(SCCC(=O)OCC(=O)Nc2ccc(C(N)=O)cc2)cc1	2	10	-3	-6
COc1ccc(CNC(=O)[C@@H]2CC=C[C@@H]3CCN(Cc4ccc(Cl)c(Cl)c4)C(=O)[C@@H]32)cc1	-4	8	-1	12
CC1CCc2sc(C(=O)N/N=C/c3ccc(O)cc3)cc2C1 (stereo not given)	4	-6	1	-10
Cc1ncc(CO)c(CNc2ccc(-c3nc4ccccc4[nH]3)cc2)c1O	-1	28	-6	3
Cc1cc(N2CCOCC2)nc2ccc(NC(=S)N3CCCCC3C)cc12 (stereo not given)	12*	-22	3	-33
CCOc1ccc(NC(=O)c2cc(OC)nc3ccccc23)cc1	12*	4	-1	-46
Cc1cc(C(=O)COC(=O)C2=COCCO2)c(C)n1-c1ccc2c(c1)OCO2	-4	4	-1	-1
COc1ccccc1NC(=O)COC(=O)Cn1cnc2c1c(=O)n(C)c(=O)n2C	-3	1	0	7
Cc1ccnc2nc(C(=O)OCC(=O)N(Cc3ccccc3)C(C)C)nn12	6	7	-2	-17
CNC(=O)C(=O)NCC1OCCCN1S(=O)(=O)c1cccs1 (stereo not given)	4	5	-1	1
O=C(Nc1cccc(Cl)c1)Nc1cc(S(=O)(=O)N2CCCCC2)ccc1Cl	1	-13	2	-2
Cc1cccc2c1N(CCCOc1ccc(C(C)(C)C)cc1)C(=O)C2=O	5	30*	-5	-14
Nc1cc(S(=O)(=O)C(F)(F)F)ccc1C(=O)O	12*	0	0	-44
COc1ccc(C2C(C#N)=C(N)Oc3c2c(-c2ccccc2)nn3-c2ccccc2)c(OC)c1OC (stereo not given)	-1	-1	0	-15
CCOc1ccc(-c2nonc2NC(=O)c2ccco2)cc1OCC	13*	-6	1	-5
COc1ccccc1N1CCN(C(=O)C2CCN(C(=O)c3cccc(Cl)c3)CC2)CC1	1	5	-1	-3
O=C(COc1ccc(Br)cc1Cl)NC(=O)Nc1ccc2c(c1)OCCO2	4	7	-1	-11
Cn1c(SCC(=O)c2ccccc2)nc2cccnc21	9.7*	-11	2	12
O=C(/C=C/C(Cl)(Cl)Cl)Nc1ccc(Cl)cc1	17*	-79	18*	-63
COc1ccc(NC(=O)COC(=O)[C@@H]2CCCN2S(=O)(=O)c2ccccc2F)c(OC)c1	6	6	-1	-16
COCCOC(=O)c1c(C)n(C)c2ccc(OC(=O)c3c(OC)cccc3OC)cc12	11*	8	-2	-40
SMILES	HTR5A ag	MOR-DOR inv ag	OPRM1-OPRD1 ag	HTR5A inv ctr
Fc1ccc(-n2cc(-c3ccccc3)c3c(NN4CCOCC4)ncnc32)cc1	-17	34*	-6	46*
O=C(Nc1ccc(-c2noc(COc3ccccc3Cl)n2)cc1)c1ccco1	12*	-11	3	-21
CCOc1[nH]n(-c2ccccc2)c(=O)c1C=Nc1ccccc1	13*	-3	0	7
CC(NC(=O)c1ccc(F)cc1)c1ccccc1 (stereo not given)	10*	8	-1	-9
CCCC(=O)C1=C(O)C(C(=O)OC)C(C)(C)CC1=Nc1cccc2ccccc12 (stereo not given)	10*	-26	4	-27
O=C(C#Cc1ccccc1)Nc1ccc(F)cc1	9.0*	15	-3	-30
Cc1ccc(C)c(NC(=O)CCN2CCCCC2)c1	-2	12	-2	6
CCOc1ccc(N(CC(=O)NCc2ccc(F)cc2)C(=O)CCC(=O)Nc2nccs2)cc1	13*	-7	1	-11
CN(Cc1ccccc1)C(=O)CCCn1c(=O)[nH]c2cc(Cl)ccc2c1=O	13*	6	-1	13
CC(=O)c1cccc(NC(=S)NC(=O)c2ccc(C)cc2Cl)c1	-2	-6	1	5
